Bioassay records as filed in PubChem BioAssay.
ABHD5 PLIN5 PPI – blocks binding of human ABHD5 to perilipin-5; Q00G26+Q8WTS1; Split G. princeps luciferase complementation, luminescence, 4 h; inhibition, % at 4 µM; 0.78% of 360,000 active; AID 602281;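 active means inhibition above the mean inhibition across every tested compound plus 3 SD, cut at about 22% in these data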;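 further: 0% = DMSO only wells and the 100% control is not disclosed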
KKLEB cytotox – reduces viability of KKLEB cystic fibrosis airway cells | KKLEB CF airway cells viability, ATPlite luminescence, overnight; hits give low values; cells stimulated with P. aeruginosa culture filtrate | activity change (cytotoxicity), % at 5 µM | 0.36% of 360,000 active;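 active means corrected activity change at or below -50% at 5 µM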
Mdm2 MdmX PPI – inhibitors of human Mdm2/MdmX interaction; O15151+Q00987; SaOS-2 split-luciferase Mdm2/MdmX complementation, luminescence; inhibition, % at 8 µM; 3% of 330,000 active; AID 485346;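 active means inhibition of at least 50% at 8 µM in the primary screen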
Target sequence (O15151 whole entry, looked up): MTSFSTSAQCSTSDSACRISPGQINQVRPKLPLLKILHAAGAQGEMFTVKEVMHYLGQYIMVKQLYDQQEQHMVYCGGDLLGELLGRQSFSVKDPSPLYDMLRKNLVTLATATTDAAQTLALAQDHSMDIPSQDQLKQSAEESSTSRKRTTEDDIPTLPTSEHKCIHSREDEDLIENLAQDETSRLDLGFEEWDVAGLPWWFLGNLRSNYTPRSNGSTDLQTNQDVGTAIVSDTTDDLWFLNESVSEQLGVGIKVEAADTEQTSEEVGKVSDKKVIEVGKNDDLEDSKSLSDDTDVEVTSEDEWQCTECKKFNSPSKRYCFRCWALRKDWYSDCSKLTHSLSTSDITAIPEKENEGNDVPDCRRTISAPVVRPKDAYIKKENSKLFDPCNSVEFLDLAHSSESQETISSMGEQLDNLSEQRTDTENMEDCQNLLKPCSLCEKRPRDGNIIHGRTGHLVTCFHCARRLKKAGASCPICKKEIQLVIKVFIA
Target sequence (Q00987 whole entry, looked up): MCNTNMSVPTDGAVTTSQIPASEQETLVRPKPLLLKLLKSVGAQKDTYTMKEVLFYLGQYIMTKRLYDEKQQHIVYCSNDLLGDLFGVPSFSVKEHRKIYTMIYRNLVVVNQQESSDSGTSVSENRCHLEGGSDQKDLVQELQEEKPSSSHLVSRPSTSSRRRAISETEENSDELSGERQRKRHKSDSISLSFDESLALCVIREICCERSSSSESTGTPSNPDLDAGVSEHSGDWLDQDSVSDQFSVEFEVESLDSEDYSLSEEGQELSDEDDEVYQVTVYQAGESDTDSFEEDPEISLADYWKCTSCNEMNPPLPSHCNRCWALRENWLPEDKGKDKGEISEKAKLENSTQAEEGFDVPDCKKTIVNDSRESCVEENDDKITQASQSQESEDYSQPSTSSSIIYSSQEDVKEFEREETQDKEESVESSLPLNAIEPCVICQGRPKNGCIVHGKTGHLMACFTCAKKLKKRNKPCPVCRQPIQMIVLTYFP
CF NFkB inh – inhibitors of cystic fibrosis induced NF-kB. inhibition, % at 5 µM. 0.86% of 360,000 active. AID 588850. KKLEB NF-kB-GFP reporter, PAF-induced, GFP fluorescence overnight;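 active means at least 50% inhibition at 5 µM, scaled per plate between neutral and stimulator controls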;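 further: PAF is a Pseudomonas aeruginosa culture filtrate used as stimulus; plate controls were PAF-stimulated DMSO wells for no effect and unstimulated DMSO wells for full effect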
Peg3 prom inh-1 – Peg3 promoter activity inhibition; HeLa PEG-Prom luciferase reporter, luminescence, overnight; inhibition, % at 20 µM; 1.7% of 360,000 active;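 active means inhibition of at least 50% at 20 µM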
HIF-2a inh – inhibitors of HIF-2a. 786-0 RCC cells HIF-2a reporter, luciferase luminescence, overnight. inhibition, % at 18.8 µM. 0.72% of 360,000 active. AID 624352;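 active means inhibition of the luminescence signal of 40% or more relative to plate controls, in a single-dose primary screen at 18.75 µM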
Mdm2 MdmX conf-1 – human Mdm2/MdmX binding inhibition, confirmed; shares compounds with Mdm2 MdmX PPI; inhibition, % at 8 µM; 55% of 10,000 active; luminescent assay
FLuc counter – full-length luciferase inhibition in Mdm2/MdmX counter-screen; 77% of 6,200 active; SaOS-2 full-length luciferase counterscreen, luminescence; inhibition, % at 8 µM; shares compounds with Mdm2 MdmX PPI; AID 504607;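 active means mean inhibition at 8 µM reaching about 37%, which flags the compound as non-specific, limit read from the data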;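 further: p53-null SaOS-2 cells with luciferase driven by a doxycycline-inducible promoter; compound on cells about two nights before reading with doxycycline added after day one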
Peg3 prom inh-2 – confirmation of Peg3 promoter inhibitors | shares compounds with Peg3 prom inh-1 | HeLa PEG-Prom luciferase reporter, luminescence, overnight | inhibition, % at 20 µM | 84% of 1,300 active | AID 602417;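 active means at 20 µM dose, 40% or more inhibition averaged across four replicates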
CF NFkB conf – CF NF-kB inhibition confirmation, single concentration; KKLEB CF airway cells, PAF-induced NF-kB-GFP fluorescence, overnight; shares compounds with CF NFkB inh; 64% of 1,300 active; inhibition, % at 5 µM; AID 602472;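 further: stimulus PAF is a Pseudomonas aeruginosa filtrate and not platelet activating factor; plate controls were DMSO wells with stimulus for no effect and unstimulated DMSO wells for full effect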
ABHD5 PLIN5 conf – ABHD5-PLIN5 interaction inhibition, confirmed. shares compounds with ABHD5 PLIN5 PPI. biochemical ABHD5-PLIN5 interaction, luminescence. inhibition, % at 4 µM. 67% of 2,200 active. AID 651612; in the data active means inhibition above about 23%;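 further: 0% = DMSO vehicle wells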
HNF4 split-luc – counter-screen for ABHD5-PLIN5 inhibitors: HNF4 split-luciferase | shares compounds with ABHD5 PLIN5 PPI | HNF4 dimerization, luminescence, biochemical | inhibition, % at 4 µM | 77% of 2,200 active | AID 651674;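 active means mean inhibition across replicate wells exceeding the computed hit threshold, cut at about 13% in these data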;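 further: light from luciferase halves that rejoin when HNF4 fusion proteins dimerize; 0% = DMSO only wells and the 100% control is not given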
Mdm2 MdmX conf-2 – confirmation of inhibitors of human Mdm2/MdmX interaction, set 2; shares compounds with HIF-2a inh; SaOS-2 split-luciferase Mdm2/MdmX complementation, luminescence; inhibition, % at 8 µM; 99% of 740 active;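 active means mean inhibition of the luminescence signal across two replicates at or above 26 percent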
HIF-2a conf – confirmation of HIF-2a inhibitors | AID 651580 | inhibition, % at 18.8 µM | 786-0 RCC cells, HIF-2a luciferase reporter luminescence, overnight | 56% of 1,800 active | shares compounds with HIF-2a inh;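 active means mean inhibition across four replicates of at least 40 percent at the single tested concentration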
HIF-1a cs – HIF-1a inhibition counter-screen for HIF-2a hits; shares compounds with HIF-2a inh; MiaPaCa-2 HIF-1a luciferase reporter, desferoxamine, overnight; inhibition, % at 18.8 µM; 72% of 1,800 active;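 active means mean inhibition of the reporter signal across four replicates at the single tested dose of 50% or more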
* = called active by the depositor. A selection: hits, their analogues and other compounds. The true share with any hit is near 4.6%. Unless noted, no stated cut-off is given here; in the data, active means inhibition above about 40%; inactive means the rest.

Screening Cc1ccc(OCC(COCc2ccccc2)NC(C)C)cc1 (stereo not drawn) returned ABHD5 PLIN5 PPI 0, KKLEB cytotox -14, Mdm2 MdmX PPI 8, CF NFkB inh 0, Peg3 prom inh-1 -1 and HIF-2a inh 12.
Screening COc1ccc(-c2oc3ncnc(NCCN4CCOCC4)c3c2-c2ccc(OC)cc2)cc1 returned ABHD5 PLIN5 PPI 6, KKLEB cytotox -31, Mdm2 MdmX PPI 80*, CF NFkB inh 36, Peg3 prom inh-1 51*, HIF-2a inh 47*, Mdm2 MdmX conf-1 37, HIF-2a conf 30 and HIF-1a cs 90*.
For Cc1nnc(SCC(=O)Nc2cccc(S(=O)(=O)N3CCCC3)c2)n1C1CC1 the results were ABHD5 PLIN5 PPI -4, KKLEB cytotox 16, CF NFkB inh -15, Peg3 prom inh-1 5 and HIF-2a inh -3.
Screening COc1cc(C2/C(=C(\O)c3ccc4c(c3)OCCO4)C(=O)C(=O)N2Cc2ccco2)ccc1O (stereo not drawn) returned ABHD5 PLIN5 PPI 0, KKLEB cytotox 4, Mdm2 MdmX PPI -6, CF NFkB inh -18, Peg3 prom inh-1 5 and HIF-2a inh 8.
Screening Clc1cccc(Nc2nc(-c3ccncc3)nc3ccccc23)c1 returned ABHD5 PLIN5 PPI -5, KKLEB cytotox -42, Mdm2 MdmX PPI 93*, CF NFkB inh 64*, Peg3 prom inh-1 83*, HIF-2a inh 8, Mdm2 MdmX conf-1 45*, FLuc counter 18 and CF NFkB conf -40.
`CCCCOc1ccc(C(=O)C(CN2CCOCC2)c2ccccc2)cc1` (stereo not drawn) gave ABHD5 PLIN5 PPI 4, KKLEB cytotox -38, Mdm2 MdmX PPI 94*, CF NFkB inh -18, Peg3 prom inh-1 97*, HIF-2a inh 87*, Mdm2 MdmX conf-1 74*, FLuc counter 21, HIF-2a conf 25 and HIF-1a cs 105*.
`COc1ccc(Oc2ccc(/C=C/C(=O)c3ccc(O)cc3)cc2[N+](=O)[O-])cc1` gave ABHD5 PLIN5 PPI 28*, KKLEB cytotox -20, Mdm2 MdmX PPI 98*, CF NFkB inh 35, Peg3 prom inh-1 108*, HIF-2a inh 91*, Mdm2 MdmX conf-1 33, ABHD5 PLIN5 conf 80*, HNF4 split-luc 65*, HIF-2a conf 37 and HIF-1a cs 104*.
Screening C#CC(=O)N(c1ccc(OC)c(OC)c1)C(C(=O)NC1CCCC1)c1cccs1 (stereo not drawn) returned ABHD5 PLIN5 PPI 20, KKLEB cytotox -100*, Mdm2 MdmX PPI 99*, CF NFkB inh 101*, Peg3 prom inh-1 103*, HIF-2a inh 87*, Mdm2 MdmX conf-1 100*, FLuc counter 53*, Mdm2 MdmX conf-2 102*, HIF-2a conf 100* and HIF-1a cs 105*.
`O=C(c1ccccc1)C(CCC(CN1CCOCC1)C(=O)c1ccccc1)CN1CCOCC1` (stereo not drawn) gave ABHD5 PLIN5 PPI 58*, KKLEB cytotox -41, Mdm2 MdmX PPI 95*, CF NFkB inh 84*, Peg3 prom inh-1 105*, HIF-2a inh 76*, Mdm2 MdmX conf-1 65*, FLuc counter 51*, CF NFkB conf -31, ABHD5 PLIN5 conf 46*, HNF4 split-luc 102* and Mdm2 MdmX conf-2 92*.
For CC1=CC(C)(C)Nc2ccc(OC(=O)CCN3C(=O)c4ccccc4C3=O)cc21 the results were ABHD5 PLIN5 PPI 75*, KKLEB cytotox 5, Mdm2 MdmX PPI 101*, CF NFkB inh 71*, Peg3 prom inh-1 104*, HIF-2a inh 91*, Mdm2 MdmX conf-1 35, CF NFkB conf -24, ABHD5 PLIN5 conf 86*, HNF4 split-luc 90*, HIF-2a conf 89* and HIF-1a cs 95*.
For COc1ccc(NC(=S)N(CCCN2CCCC2)Cc2cccn2Cc2ccc(Cl)cc2)cc1Cl the results were ABHD5 PLIN5 PPI 31*, KKLEB cytotox -12, Mdm2 MdmX PPI 85*, CF NFkB inh 26, Peg3 prom inh-1 103*, HIF-2a inh -13, Mdm2 MdmX conf-1 57*, FLuc counter 54*, ABHD5 PLIN5 conf 13 and HNF4 split-luc -10.
`CCOc1ccc(N(CC(=O)NCCc2ccccc2)C(=O)CCC(=O)Nc2cc(C)ccn2)cc1` gave ABHD5 PLIN5 PPI -5, KKLEB cytotox -6, Mdm2 MdmX PPI -1, CF NFkB inh 1, Peg3 prom inh-1 8 and HIF-2a inh 17.
`CNc1ccc(Br)cc(C(=O)/C=C/c2ccc(OC)cc2)c1=O` gave ABHD5 PLIN5 PPI 12, KKLEB cytotox -4, Mdm2 MdmX PPI -10, CF NFkB inh -11, Peg3 prom inh-1 -7 and HIF-2a inh 9.
Screening O=C1/C(=C/c2ccccc2[N+](=O)[O-])COc2ccccc21 returned ABHD5 PLIN5 PPI 58*, KKLEB cytotox -71*, Mdm2 MdmX PPI 98*, CF NFkB inh 86*, Peg3 prom inh-1 106*, HIF-2a inh 61*, Mdm2 MdmX conf-1 45*, FLuc counter 3, ABHD5 PLIN5 conf 79*, HNF4 split-luc 76*, HIF-2a conf -104 and HIF-1a cs 103*.
For CCc1nc2ccc(C(=O)N(C)Cc3ccccc3)cn2c1N(CC)Cc1cccc(Br)c1 the results were ABHD5 PLIN5 PPI 9, KKLEB cytotox -10, CF NFkB inh 30, Peg3 prom inh-1 27 and HIF-2a inh 15.
